Among the data in a collection of fitness landscapes (doi:10.1126/science.1257360) are enrichment ratio values, retold here.

In all, about 140,000 sequences were measured (“enrichment ratio after two sorts for PhoP signalling”: median about 0, highest 2% from about 11 on). For the sample, the highest values were picked, then their nearest neighbours and some sequences at random.

The labels stand for the following.
B1: PhoQ; a variant is named by its letters at X, in order, P23837 (parent)
chain: MKKLLRLFFPLSLRVRFLLATAAVVLVLSLAYGMVALIGYSVSFDKTTFRLLRGESNLFYTLAKWENNKLHVELPENIDKQSPTMTLIYDENGQLLWAQRDVPWLMKMIQPDWLKSNGFHEIEADVNDTSLLLSGDHSIQQQLQEVREDDDDAEMTHSVAVNVYPATSRMPKLTIVVVDTIPVELKSSYMVWSWFIYVLSANLLLVIPLLWVAAWWSLRPIEALAKEVRELEEHNRELLNPATTRELTSLVRNLNRLLKSERERYDKYRTTLTDLTHSLKTPLXXLQXXLRSLRSEKMSVSDAEPVMLEQISRISQQIGYYLHRASMRGGTLLSRELHPVAPLLDNLTSALNKVYQRKGVNISLDISPEISFVGEQNDFVEVMGNVLDNACKYCLEFVEISARQTDEHLYIVVEDDGPGIPLSKREVIFDRGQRVDTLRPGQGVGLAVAREITEQYEGKIVAGESMLGGARMEVIFGRQHSAPKDE

Variants of B1 are the subject of the assay. Description: enrichment ratio after two sorts for PhoP signalling (ratio (wild type AVST 3.29)); higher = more functional. Conditions: with PhoP (E. coli).
PNCG: the enrichment ratio was at most 0.25.
GQCS: the enrichment ratio turned out to be 4.33.
The figure for GQCG is 16.6; for GVCW it is 11.5.
For PWCG, the enrichment ratio was at most 0.25.
Consider GQWG, for which the enrichment ratio is at most 0.25.
The figure for GQCI is 2.43.
In the case of GTCG it was 7.53.
In the case of GVCG it was 12.7; in that of NVCW, at most 0.25; in that of GNCW, at most 0.25.
As to GQCE, the enrichment ratio worked out at 21.9.
As to TNLK, the enrichment ratio was at most 0.25.
The figure for EITI is at most 0.25; for RPCA it is at most 0.25; for WVGL it is at most 0.25.
On to NTRE, for which the enrichment ratio was at most 0.25.
Take RRCS: the enrichment ratio is at most 0.25.
As to NLFK, the enrichment ratio was at most 0.25.
The figure for SDVW is at most 0.25; for PHGP it is at most 0.25; for TMNC it is 15.3.
In the case of NHGC it was at most 0.25.
For TMPC, the enrichment ratio was at most 0.25.
Turning to TMTC, the enrichment ratio stood at 13.5.
In the case of TMGC it was 11.3; in that of KMNC, at most 0.25; in that of FFGC, at most 0.25.
In the case of TMNK, the enrichment ratio was at most 0.25.
In the case of DMNC it was at most 0.25.
The figure for QPGC is at most 0.25; for KCGC it is at most 0.25; for QGGC it is 19.5.
The figure for EFVE is at most 0.25; for GASP it is at most 0.25.
With HAHN, the enrichment ratio is at most 0.25.
The figure for TCGC is 23.2; for GMGC it is at most 0.25.
Consider MITC, for which the enrichment ratio is at most 0.25.
The figure for TMGA is 17.5.
With DMLC, the enrichment ratio was at most 0.25.
The figure for TMLC is 13.8.
Turning to VEGC, the enrichment ratio is at most 0.25.
On to NMLC, for which the enrichment ratio was at most 0.25.
For the variant MEGC, the enrichment ratio is at most 0.25.
On to MIGC, for which the enrichment ratio is 41.4.
As to TMGQ, the enrichment ratio amounted to 5.04.
The figure for TMPP is at most 0.25; for ATVL it is 4.07; for EFKF it is at most 0.25.
In the case of SCEM it was at most 0.25.
The figure for AQGC is 12.4; for TMWA it is at most 0.25; for AIGC it is 5.62.
Regarding TMPI, the enrichment ratio is at most 0.25.
The figure for CFGC is at most 0.25.
With TGGC, the enrichment ratio amounted to 11.2.
Turning to THGC, the enrichment ratio was found to be 5.27.
Take TMTS: the enrichment ratio worked out at 11.7.
TMKR: the enrichment ratio is at most 0.25.
In the case of NQGC it was at most 0.25; in that of TMQR, 8.83.
The figure for TMCR is 20.7.
For RMSH, the enrichment ratio is at most 0.25.
The figure for QWWT is at most 0.25; for TGKL it is at most 0.25; for NNCI it is at most 0.25.
With HTDV, the enrichment ratio was at most 0.25.
For IQST, the enrichment ratio is at most 0.25.
In the case of SVER it was at most 0.25; in that of HCRQ, at most 0.25; in that of NKWN, at most 0.25.
The figure for KAGC is at most 0.25.
Turning to TAGC, the enrichment ratio worked out at 13.9.
In the case of SSGC, the enrichment ratio is 13.8.
Take LTGC: the enrichment ratio was at most 0.25.
For TDGC, the enrichment ratio was found to be 17.1.
For SRGC, the enrichment ratio was at most 0.25.
With VGGC, the enrichment ratio was at most 0.25.
In the case of FDGC it was at most 0.25; in that of KSGC, at most 0.25.
In the case of MLHI it was 1.88.
The figure for WSGR is at most 0.25; for TCPW it is at most 0.25; for LTCV it is at most 0.25.
As for RIDL, the enrichment ratio is at most 0.25.
On to TYQH, for which the enrichment ratio is at most 0.25.
In the case of CKSI it was at most 0.25; in that of WTRS, at most 0.25; in that of TFHR, at most 0.25.
YNLV: the enrichment ratio turned out to be 1.85.
The figure for DWIL is at most 0.25; for SHQY it is at most 0.25.
With NHQY, the enrichment ratio is at most 0.25.
The figure for TQII is 15.7.
In the case of NVSY it was at most 0.25; in that of FQAY, at most 0.25.
The figure for TQSY is 12.3.
On to DWSY, for which the enrichment ratio is at most 0.25.
With TQAY, the enrichment ratio was determined as 17.
In the case of FQII, the enrichment ratio is at most 0.25.
In the case of TQID it was at most 0.25.
Take LAAY: the enrichment ratio was at most 0.25.
On to THQY, for which the enrichment ratio was found to be 15.
With EFDW, the enrichment ratio is at most 0.25.
The figure for DSGT is at most 0.25; for HYAH it is at most 0.25; for YAPS it is 0.949.
As to YQLH, the enrichment ratio was determined as 0.516.
In the case of HVYR it was at most 0.25.
On to TVQY, for which the enrichment ratio was 19.2.
The figure for KSQY is at most 0.25; for LAQY it is at most 0.25; for TSQY it is 13.5.
As to TQEY, the enrichment ratio was at most 0.25.
On to SPQY, for which the enrichment ratio was at most 0.25.
As for MMQY, the enrichment ratio is at most 0.25.
In the case of TQQY it was 15.1; in that of NVQY, at most 0.25; in that of VSHP, at most 0.25.
As for ARTY, the enrichment ratio was at most 0.25.
IGHH: the enrichment ratio was 2.36.
In the case of LVAL, the enrichment ratio is at most 0.25.
Regarding YMKE, the enrichment ratio was at most 0.25.
The figure for RLRC is at most 0.25.
In the case of RSML it was at most 0.25; in that of FSML, 12.7.
In the case of QSML it was 3.2; in that of VTEL, at most 0.25.
With VYML, the enrichment ratio is at most 0.25.
In the case of VFML it was at most 0.25.
The figure for FQML is 0.396.
Turning to VSML, the enrichment ratio was determined as 15.7.
Regarding YSML, the enrichment ratio stood at 14.4.
The figure for VTML is 15.3; for LPWT it is at most 0.25.
On to DNAA, for which the enrichment ratio is at most 0.25.
The figure for DPIA is at most 0.25; for GRAC it is at most 0.25.
On to KSML, for which the enrichment ratio was at most 0.25.
In the case of TSML it was 17.8; in that of NSML, 4.86.
Consider PARS, for which the enrichment ratio is at most 0.25.
In the case of QYPA it was at most 0.25; in that of YART, at most 0.25; in that of QKCC, at most 0.25.
TVGQ: the enrichment ratio was 15.3.
In the case of KIGQ it was at most 0.25.
In the case of HCGQ it was at most 0.25; in that of TVGG, 16.2; in that of NVGG, at most 0.25.
The figure for PVGG is at most 0.25; for ELLA it is at most 0.25.
